Compounds without any hit were thinned out: in the full panel of roughly 83,000, 20% have a hit.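 Values shown are percent growth following 48 h exposure of cells in 96-well plates to a single concentration of compound; below 10 was considered active.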 A number with no mark means an inactive call. The source made the active and inactive calls.
How the values were obtained:
Experiment in all cases: NCI-60 one-dose screen, 48 h (100 = growth as untreated, 0 = no growth, -100 = all killed)
Settings in all cases: 10 µM unless noted
HCT-15 colon = tested on: HCT-15 colon
HT29 colon = tested on: HT29 colon
SNB-75 CNS = tested on: SNB-75 CNS
SNB-19 CNS = tested on: SNB-19 CNS
U251 CNS = tested on: U251 CNS
PC-3 prostate = tested on: PC-3 prostate
SK-MEL-5 melanoma = tested on: SK-MEL-5 melanoma
UACC-62 melanoma = tested on: UACC-62 melanoma
LOX IMVI melanoma = tested on: LOX IMVI melanoma
SK-MEL-28 melanoma = tested on: SK-MEL-28 melanoma
SK-MEL-2 melanoma = tested on: SK-MEL-2 melanoma
EKVX NSCLC = tested on: EKVX NSCLC
SN12C renal = tested on: SN12C renal
UO-31 renal = tested on: UO-31 renal
TK-10 renal = tested on: TK-10 renal
ACHN renal = tested on: ACHN renal
CAKI-1 renal = tested on: CAKI-1 renal
CCRF-CEM leukemia = tested on: CCRF-CEM leukemia
MOLT-4 leukemia = tested on: MOLT-4 leukemia

| Compound | growth (HCT-15 colon) | growth (HT29 colon) | growth (SNB-75 CNS) | growth (SNB-19 CNS) | growth (U251 CNS) | growth (PC-3 prostate) | growth (SK-MEL-5 melanoma) | growth (UACC-62 melanoma) | growth (LOX IMVI melanoma) | growth (SK-MEL-28 melanoma) | growth (SK-MEL-2 melanoma) | growth (EKVX NSCLC) [%] | growth (SN12C renal) | growth (UO-31 renal) | growth (TK-10 renal) | growth (ACHN renal) | growth (CAKI-1 renal) | growth (CCRF-CEM leukemia) | growth (MOLT-4 leukemia) |
| --- | --- | --- | --- | --- | --- | --- | --- | --- | --- | --- | --- | --- | --- | --- | --- | --- | --- | --- | --- |
| Nc1nnc(C(=O)c2cnc3n(c2=O)CCCCC3)s1 | 102% | 115% | 85.7% | 102% | 101% | 101% | 98.5% | 93.3% | 89% | 106% | 112% | 98.8 | 95.1% | 86.3% | 102% | 101% | 92.3% | 128% | 97.1% |
| CC(=O)OC1CCC2(C)C(CCC3C4CC=C(C(C)=O)C4(C)OC(=O)CC32)C1 (stereo not drawn) | 5.27% (active) | -59.4% (active) | 95% | 94.6% | 54.8% | 73.2% | 54.7% | 37.8% | -19.9% (active) | 4.51% (active) | 17.7% | 87.2 | 57.8% | 21.3% | -20.2% (active) | 7.04% (active) | 39.4% | -27.5% (active) | -37.1% (active) |
| Cc1cc2nc(-c3ccccc3)c(-c3ccccc3)nc2cc1C | 98.1% | 116% | 114% | 104% | 105% | 106% | 92.4% | 85.5% | 100% | 105% | 107% | 89.2 | 92.8% | 113% | 125% | 114% | 98.7% | 99.4% | 89% |
| COc1ccc(/C(C)=N/NC(=O)CSc2nc3ccccc3c(=O)n2Cc2ccc(S(N)(=O)=O)cc2)c(OC)c1 | 96.2% | 111% | 82.9% | 95.5% | 103% | 97.1% | 98% | 96.9% | 94.2% | 110% | 115% | 89.9 | 100% | 80% | 108% | 105% | 89.9% | 104% | 97.9% |
| FC(F)(F)c1cccc(Nc2ccccc2)c1 | 99.4% | 105% | 94.7% | 98.2% | 97.7% | 102% | 103% | 96.5% | 98.7% | 102% | 88.7% | 101 | 101% | 97.6% | 94% | 99.6% | 97.5% | 109% | 89.9% |
| CC(C)C1C2=C(NCCN1C(=O)Cc1ccccc1)C(C)(C)N(Cc1ccccc1)C2=O (stereo not drawn) | 95.4% | 109% | 85.3% | 96.8% | 103% | 93.2% | 104% | 92.4% | 101% | 104% | 94.3% | 94.5 | 98.5% | 87.3% | 97.3% | 101% | 84.2% | 111% | 96.8% |
| O=C1/C(=C\c2cn(Cc3ccccc3)c3ccc(Br)cc23)c2ccccc2N1c1c(Cl)cccc1Cl | 102% | 101% | 76.4% | 90.9% | 96.4% | 78% | 104% | 98.4% | 88.8% | 107% | 101% | 89.2 | 97.7% | 87.3% | 102% | 104% | 83% | 96.8% | 95.8% |
| c1ccc(-c2nn(-c3ccccc3)[n+](-c3ccccc3-c3ccccc3)n2)cc1 | 101% | 5.29% (active) | 29.7% | 27.9% | 15% | 2.58% (active) | -25.8% (active) | 26.4% | 12.5% | 48.7% | -15.8% (active) | 11.7 | 12.9% | 80.1% | 26% | 56% | 88.2% | 17.2% | 22.9% |
| NC(=O)c1ncn(C2OC(CO)C(O)C2O)n1 (stereo not drawn) | 89.3% | 73.3% | 80.6% | 104% | 99.7% | 85.2% | 99.1% | 104% | 90.3% | 106% | 40.7% | 90.2 | 82.4% | 83.7% | 109% | 90.5% | 99.2% | 67.1% | 52.7% |
| Cn1/c(=N/NC(N)=S)ccc2ccccc21 | 82.3% | 57.9% | 101% | 105% | 97.5% | 76.7% | 102% | 102% | 102% | 117% | 117% | 78.1 | 91.3% | 62.7% | 113% | 95.2% | 95.7% | 63.9% | 48.5% |
| Cc1ccc(S(=O)(=O)Nc2ccc(Cl)cc2)cc1 | 107% | 112% | 82.7% | 96.9% | 96.4% | 87.2% | 106% | 77.2% | 95.1% | 97.2% | 135% | 90.4 | 94.3% | 82.1% | 118% | 99.8% | 82.3% | 95.8% | 105% |
| CCc1c(Nc2ccc(C)cc2)nc(N)[nH]c1=O | 103% | 100% | 87% | 98.9% | 101% | 95.4% | 102% | 87.2% | 105% | 101% | 98.1% | 92.1 | 92.4% | 85.8% | 104% | 103% | 91.7% | 104% | 101% |
| O=C(CCN1CCCC1)Nc1ccc2c(NCc3ccc(F)cc3)c3ccccc3nc2c1 | 14.3% | 0.774% (active) | -11% (active) | 4.86% (active) | -39.3% (active) | -17% (active) | 30.5% | 1.75% (active) | -74% (active) | 30.5% | -5.55% (active) | 14.6 | -2.56% (active) | 1.44% (active) | -3.79% (active) | 5.75% (active) | 3.81% (active) | -15.2% (active) | -19.8% (active) |
| C[C@H]1[C@H](C)CC[C@]2(CO)CC[C@]3(C)C(=CC[C@@H]4[C@@]5(C)CCCNC(C)(C)[C@@H]5CC[C@]43C)[C@H]12 | 6.84% (active) | -75.4% (active) | 9.21% (active) | -64.9% (active) | -83.3% (active) | -43.2% (active) | 22.5% | -72.3% (active) | -94.9% (active) | -84.9% (active) | 13.1% | 19.4 | -1.54% (active) | 12.5% | 23% | -66.3% (active) | 16.4% | -34.7% (active) | -45.6% (active) |
| CC(=O)c1c(-c2ccc(OC(F)(F)F)cc2)nc2ccccn12 | 94.9% | 74.2% | 91.9% | 99.1% | 89.8% | 95.1% | 96.6% | 105% | 91.6% | 90% | 81.5% | 96 | 103% | 81.6% | 6.58% (active) | 95.7% | 92.4% | 109% | 118% |
| O=C(CN1CCOCC1)Nc1ccc2ncnc(Nc3ccc(OCc4cccc(F)c4)c(Cl)c3)c2c1 | 60% | 61% | 69.1% | 72.2% | 77.1% | 51.9% | 61.5% | 84.8% | 72.9% | 77% | 88.1% | 25.1 | 48.1% | 30.7% | 37.8% | 24.5% | 45.8% | 66.7% | 47.9% |
| NNC(=O)/C(=C\c1ccc([N+](=O)[O-])cc1)CC(=O)c1ccc(Cl)c(Cl)c1 | 89.6% | 88.4% | 63.3% | 89.6% | 91.8% | 79.4% | 93.6% | 73.8% | 71.3% | 103% | 95.7% | 69.5 | 88% | 58.6% | 97.5% | 91.1% | 66.8% | 80.9% | 61.4% |

Reference: PubChem BioAssay (NCI)
